Reference: PubChem BioAssay (EPA / NIEHS)
Active and inactive are the calls of the source. Rule for the calls: active = hit-call score of the fitted dose curve at least 0.9, where 1 is the maximum; inactive = score below 0.9.

What follows are molecules tested on Forkhead box O1 (FOXO1), FOXO1 (gene 2308) (assay: LTEA_HepaRG_FOXO1: Life Technologies and Expression Analysis (LTEA) Assay for Forkhead box O1 (FOXO1) using HepaRG (AID 2283456)). Conditions: mRNA level, 48 h; actives raise or lower the signal.
Method: LTEA_HepaRG is a cell based, multiplexed-readout assay that uses HepaRG, a human liver cell line, with measurements taken at 48 hours after chemical dosing on a 96-well plate.LTEA_HepaRG_FOXO1 is one of 102 assay component(s) measured in the LTEA HepaRG cell culture assay. It is a marker of Cell proliferation, survival, death.Data from the assay component LTEA_HepaRG_FOXO1 was analyzed into 1 endpoint. This assay endpoint, LTEA_HepaRG_FOXO1, was analyzed with bidirectional fitting relative to DMSO as the negative control and baseline of activity. Using a type of inducible reporter, measures of mRNA induction for gain or loss-of-signal activity can be used to understand regulation of transcription factor activity. To generalize the intended target to other relatable targets, this assay endpoint is annotated to the dna binding intended target family, where the subfamily is forkhead box protein.
A total of 1060 chemcials from the ToxCast library were tested in eight-point concentration-response experiments. Cell culture and cytotoxicity assays were conducted at Thermo Fisher Scientific's Custom Services facility (Madison, WI). A single lot of human HepaRG cells (Thermo Fisher Scientific, Frederick, MD) was used for the cell culture experiments. 96-well format collagen type I coated plates of human HepaRG cells were prepared using established methods. Briefly, cryopreserved HepaRG cells were thawed, plated at a density of approximately 100,000 cells/well in HepaRG Thaw, Plate, and General Purpose media (HPRG770, Thermo Fisher Scientific), and incubated for 48 hours. 0.5% DMSO was selected as vehicle control to balance the requisite need of DMSO in HepaRG cultures to maintain differentiation (for example, baseline metabolism, proportions of hepatocytes vs. cholangiocytes), while enabling further hepatic receptor pathway activation (for example, PXR and CAR) in response to chemical exposure. 48 hours after plating, the culture medium was replaced with HepaRG Serum-Free Incudtion Media. Cells were exposed to each test chemical in duplicate and maintained in CO2 incubators for another 48 hours. Chemical plates were thawed to room temperature and 200x concentrations of treatment groups were prepared. 8-point conentration-reponse curves were made with the highest exposure at 100 uM, followed by half-log dilutions, all in 0.5% DMSO. Each test plate contained variouse controls, induction positive controls (1mM phenobarbital), cytotoxicity positive controls ([…] aflatoxin B1), vehicle controls (0.5% DMSO), and total lysis controls (0.5% DMSO). Cell morphology images were taken using an Essen IncuCyte FLR automated microscope, with six 96-well plates imaged in about 24 minutes. Images were captured and exported and JPEG files. Spent culture media was transfered to black-well plates for the LDH assay, and remaining media was sorted at -80 C for later use. Cells were treated with RLT buffer and frozen until shipped for gene expression analysis. Total RNA was isolated from the cell suspension in 75 uL of Buffer RLT (Qiagen, Germantown, MD 20874) by Quintiles/Expression Analysis (Durham, NC) using a custom isolation procedure. Total RNA from each plate well was transferred to a preamplification plate. Fluidigm's 96.96 Dynamic ArrayTM (Fluidigm, Amsterdam, the Netherlands) technology was used for gene expression analyses by quantitative reverse transcription polymerase chain reaction (qRT-PCR, performed by Quintiles/Expression Analysis, Durham, NC)89. Standard TaqManTM Assays (Applied Biosystems/ThermoFisher Scientific, Foster City, CA) were used to assess the expression of 93 genes selected based on their selectivity and sensitivity to important hepatic receptors known to be modulated by environmental chemicals; importance in human hepatocyte functionality; and hepatotoxicity. […]
For CCOP(=S)(OCC)SCSCC, the outcome was “inactive”.
With Cc1cccc(N)c1 the outcome was “inactive”.
CCCCN(CCCC)N=O was tested, and the outcome was “inactive”.
c1nc[nH]n1 was tested, and the outcome was “inactive”.
With O=P(Oc1ccccc1)(Oc1ccccc1)Oc1ccccc1 the outcome was “inactive”.
With CCCN(CCC)c1c([N+](=O)[O-])cc(C(C)C)cc1[N+](=O)[O-] the outcome was “inactive”.
With c1ccc(OP(Oc2ccccc2)Oc2ccccc2)cc1 the outcome was “inactive”.
For CC(Cl)(Cl)C(=O)O, the outcome was “inactive”.
With ClC(Cl)(Cl)c1ccccc1 the outcome was “inactive”.
For CCNc1nc(Cl)nc(NC(C)(C)C)n1, the outcome was “inactive”.
With CCCCc1ccccc1 the outcome was “inactive”.
For CCCCN(CCCC)SN(C)C(=O)Oc1cccc2c1OC(C)(C)C2, the outcome was “inactive”.
With O=C(O)C(Cl)Cl the outcome was “inactive”.
COCCOCCO was tested, and the outcome was “inactive”.
For OCC1CO1 (stereo not given), the outcome was “inactive”.
CCCCCCCc1ccc(O)cc1 was tested, and the outcome was “inactive”.
In the case of CCC1(c2ccccc2)C(=O)N=C(O)NC1=O (stereo not given), the outcome is reported as “inactive”.
In the case of CCN(CC)c1ccccc1, the outcome is reported as “inactive”.
With CC(C)(C)OOC(C)(C)C the outcome was “inactive”.
In the case of O=C(O)C1C(C(=O)O)C2(Cl)C(Cl)=C(Cl)C1(Cl)C2(Cl)Cl (stereo not given), the outcome is reported as “inactive”.
With ClC(Cl)c1ccccc1 the outcome was “inactive”.
In the case of CSC(C)(C)C=NO, the outcome is reported as “inactive”.
With [N-]=[N+]=[N-] the AC50 was 76.1 µM (active).
In the case of Cc1ccc(O)cc1C, the outcome is reported as “inactive”.
O=P1(N(CCCl)CCCl)NCCCO1 (stereo not given) was tested, and the outcome was “inactive”.
Nc1cc2c3c(c1)C(c1ccccc1)=N[C@@H](NC(=O)c1cccnc1)C(=O)N3CC2 was tested, and the outcome was “inactive”.
For CCOC(=O)c1ccccc1C(=O)OCC, the outcome was “inactive”.
CCOP(=S)(Oc1ccc([N+](=O)[O-])cc1)c1ccccc1 (stereo not given) was tested, and the outcome was “inactive”.
With CCOS(=O)(=O)OCC the outcome was “inactive”.
In the case of O=[N+]([O-])c1ccc(Cl)c(Cl)c1, the outcome is reported as “inactive”.
c1cc2c3c(cccc3c1)CC2 was tested, and the outcome was “inactive”.
Nc1ccc(Cl)cc1 was tested, and the outcome was “inactive”.
In the case of Nc1ccc2ccccc2c1, the outcome is reported as “inactive”.
In the case of Cc1ccc(N)cc1N, the outcome is reported as “inactive”.
For CCOc1ccc(C(C)(C)COCc2cccc(Oc3ccccc3)c2)cc1, the outcome was “inactive”.
With ClC1=C(Cl)C2(Cl)C3C(Cl)C(Cl)CC3C1(Cl)C2(Cl)Cl (stereo not given) the outcome was “inactive”.
CC(Cc1ccc(OCC(=O)O)cc1)NCC(O)c1csc(C(F)(F)F)n1 (stereo not given) was tested, and the outcome was “inactive”.
c1ccc2c(c1)Nc1ccccc1S2 was tested, and the outcome was “inactive”.
For CCC(C)(C)c1ccc(O)cc1, the outcome was “inactive”.
CC(C)(C)c1ccc(O)cc1 was tested, and the outcome was “inactive”.
